Data taken from PubChem BioAssay (EPA / NIEHS).
Results filed as inconclusive are left out. The source made the active and inactive calls. Rule for the calls, unless noted: active = hit-call score of the fitted dose curve at least 0.9, where 1 is the maximum; inactive = score below 0.9.

How the values were obtained:
[1] = CCTE_Shafer_MEA_acute_spike_number: CCTE's Neural Acute Assay for Total Number of Spikes, Shafer Lab (AID 2284008);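 for AC50: curve fitted for decrease in spike count so AC50 reflects inhibitors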
Outline: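 Total spike count from 40 min recordings before and during compound exposure (0.03-40 uM), given as per-well percent change. Cortical cultures from rat, DIV 13 or 15, 37 C; adaptive detection threshold 8x rms noise.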

[2] = CCTE_Shafer_MEA_acute_firing_rate_mean: CCTE's Neural Acute Assay for Mean Firing Rate, Shafer Lab (AID 2284009);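 note: analyzed for loss of signal so actives lower firing rate relative to DMSO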
Outline: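 Spontaneous spiking of primary rat cortical networks, DIV 13/15, 37 C. Compound 0.03-40 uM, n ≥3 wells; 40 min baseline vs 40 min treated. Endpoint fitted in loss-of-signal direction against DMSO.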

[3] = CCTE_Harrill_HTTr_Viability_MCF7: CCTE's 6-hour Cell Viability Assessment for the High-Throughput Transcriptomics (HTTr) Platform, in MCF-7 cells cultured in DMEM + 10% fetal bovine serum, Harrill Lab (AID 2284010)
Outline: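 Propidium iodide exclusion, imaged by high-content analysis, gauged viability after a six-hour exposure across eight concentrations. Cells were MCF-7 grown in DMEM with 10% fetal bovine serum; fits run in both directions against DMSO.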

[4] = CCTE_Harrill_HTTr_Apoptosis_MCF7: CCTE's 6-hour Apoptosis Assessment for the High-Throughput Transcriptomics (HTTr) Platform, in MCF-7 cells cultured in DMEM + 10% fetal bovine serum, Harrill Lab (AID 2284011)
Outline: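 High-content imaging of CellEvent Caspase 3/7 Green signal follows a six-hour exposure, with eight concentrations per chemical. MCF-7 cells grown in DMEM plus 10% fetal bovine serum; activity fitted in both directions against DMSO.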

[5] = CCTE_Harrill_HTTr_CellCount_MCF7: CCTE's Cell Proliferation Assessment for the High-Throughput Transcriptomics (HTTr) Platform, Harrill Lab (AID 2284012; active = hit-call score of the fitted dose curve at least 0.9, where 1 is the maximum;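 note: cells exposed to compound for six hours; intended direction is loss of nuclei count meaning fewer cells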)
Outline: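 Cell count from high-content imaging of Hoechst-labeled nuclei serves as viability/growth readout. Chemicals were applied to MCF-7 cells in eight concentrations for six hours, with fitting in both directions relative to DMSO.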

[6] = CCTE_Shafer_MEA_acute_burst_number: CCTE's Neural Acute Assay for Single-Electrode Bursts, Shafer Lab (AID 2284013)
Outline: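 Burst totals were derived with adaptive spike detection (8x rms threshold) on filtered signals from rat cortical cultures; change relative to pre-treatment baseline after 40-min compound exposure (0.03-40 uM) was fitted in the negative direction against DMSO.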

[7] = CCTE_Shafer_MEA_acute_burst_duration_mean: CCTE's Neural Acute Assay for Mean Burst Duration, Shafer Lab (AID 2284014);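 note: hits are decreases in mean burst duration relative to DMSO controls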
Outline: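 Acute exposure of mature rat cortical networks (DIV 13 or 15) grown on microelectrode arrays to 0.03-40 uM compound. Mean burst duration compared with the 40-min pre-dose baseline over a 40-min post-dose recording at 37 C.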

[8] = CCTE_Shafer_MEA_acute_per_burst_spike_number_mean: CCTE's Neural Acute Assay for Average Number of Spikes Per Burst, Shafer Lab (AID 2284015);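 note: hits are decreases in mean spikes per burst versus baseline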
Outline: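 Rat primary cortical neurons on 48-well MEAs (DIV 13 or 15) were treated with 0.03-40 uM compound at 37 C. Mean spikes per burst over 40 min were recorded before and after exposure and expressed as percent change from baseline, relative to DMSO.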

[9] = CCTE_Shafer_MEA_acute_interburst_interval_mean: CCTE's Neural Acute Assay for Mean Interburst Interval, Shafer Lab (AID 2284016);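 note: percent change of mean interburst interval versus each well's own pre-dose baseline; curves fitted for decrease in interburst interval relative to DMSO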
Outline: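 Rat primary cortical neurons on 48-well MEAs at DIV 13 or 15 were exposed acutely to 0.03-40 uM. Spikes detected at 8x rms noise, 37 C. Mean interburst interval from 40 min recordings expressed as percent change from 40 min pre-treatment baseline.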

[10] = CCTE_Shafer_MEA_acute_burst_percentage_mean: CCTE's Neural Acute Assay for Percentage of Spikes in a Burst, Shafer Lab (AID 2284017);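 for AC50: curve fitted for loss of signal so potency reflects decreased burst percentage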
Outline: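 Primary rat cortical neurons on 48-well MEA plates, treated on DIV 13 or 15 at 0.03-40 uM. Spikes detected at 8x rms noise at 37C; percent change from 40-min baseline to 40-min post-dose recording, fitted versus DMSO.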

[11] = CCTE_Shafer_MEA_acute_per_network_burst_spike_number_mean: CCTE's Neural Acute Assay for Average Number of Spikes in a Network Burst, Shafer Lab (AID 2284019);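 for AC50: curve fitted for loss of signal so actives reduce spikes per network burst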
Outline: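 Acute exposure of rat primary cortical networks (DIV 13/15) on MEAs; adaptive spike detection at 8x rms noise, 37 C. Percent change in spikes per network burst after 40 min with compound (0.03-40 uM), negative direction vs DMSO.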

[12] = CCTE_Shafer_MEA_acute_per_network_burst_spike_number_std: CCTE's Neural Acute Assay for Standard Deviation of Number of Spikes in a Network Burst, Shafer Lab (AID 2284020);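 note: fitted for decrease in spike-number SD versus DMSO so actives lower it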
Outline: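 Acute MEA exposure, rat cortical neurons, 0.03-40 uM. Per-well % change versus own baseline; DMSO as negative control.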

[13] = CCTE_Shafer_MEA_acute_per_network_burst_electrodes_number_mean: CCTE's Neural Acute Assay for Mean Number of Electrodes in a Network Burst, Shafer Lab (AID 2284021);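 note: curves fitted for decreases only so hits reduce electrodes per burst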
Outline: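 Percent change from baseline was computed as mean electrode count per network burst, comparing 40 min recordings before and during compound (0.03-40 uM) exposure. Cultures were rat cortical neurons at DIV 13 or 15, recorded on MEAs at 37 C with an adaptive 8x rms threshold.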

[14] = CCTE_Shafer_MEA_acute_network_burst_percentage: CCTE's Neural Acute Assay for Percentage of Network Bursts, Shafer Lab (AID 2284022);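 note: curves fitted for loss so actives lower network burst percentage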
Outline: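 Network burst percentage (spikes in network bursts divided by total spikes) recorded at 37 C over 40 min baseline and 40 min after compound, 0.03-40 uM, in rat cortical cultures at DIV 13 or 15. Analysed as percent change from baseline versus DMSO.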

[15] = CCTE_Shafer_MEA_acute_cross_correlation_HWHM: CCTE's Neural Acute Assay for Cross Correlation at Half Width at Half Maximum, Shafer Lab (AID 2284026);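 note: percent change per well from pre-dose baseline in spike cross-correlogram half width; hits are a decrease in cross-correlogram half width relative to DMSO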;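 for outcome: spontaneous network firing of rat primary cortical neurons on multiwell microelectrode arrays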
Outline: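 Per-well percent change in cross-correlogram half width at half maximum, derived from 40-min recordings before and after compound (0.03-40 uM) at 37 C. Cultures were rat cortical neurons, DIV 13 or 15, with adaptive spike detection at 8x rms.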

[16] = CCTE_Shafer_MEA_acute_synchrony_index: CCTE's Neural Acute Assay for Synchrony, Shafer Lab (AID 2284027);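 note: network synchrony index of spontaneous spiking in primary rat cortical neurons on MEAs; fitted for loss of signal so actives lower synchrony relative to DMSO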
Outline: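 The synchrony index is taken as percent change per well between a 40 min baseline and a 40 min recording with compound (0.03–40 uM), at 37C. Rat cortical cultures on multiwell MEAs at DIV 13 or 15, spike threshold 8× rms noise.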

[17] = CCTE_Simmons_MITO_inhib_resp_rate: CCTE's HepG2 Seahorse XF Respirometric Screening Assay at Inhibited Respiratory State [full ETC block], Simmons Lab (AID 2284006); settings: actives raise or lower the signal
Outline: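 This endpoint is the respiration rate remaining after rotenone/antimycin A block, in HepG2 cells on a Seahorse XF96. Chemicals spanned 125 nM–100 uM final, in three biological replicates. OCR was read every 6 minutes for 72 minutes and compared with DMSO vehicle.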

[18] = CCTE_Deisenroth_AIME_96WELL_CTox_Active: Cytotoxicity Assessment (CTOX) in CCTE's 96-well Estrogen Receptor Transactivation Assay with AIME metabolic competence (metabolism positive), Deisenroth Lab (AID 2284028; active = hit-call score of the fitted dose curve at least 0.9, where 1 is the maximum)
Outline: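 Cytotoxicity in VM7Luc4E2 breast cells after 24 h exposure to medium from a 2 h metabolic pre-incubation with induced rat hepatic S9 in alginate microspheres; fluorescent live-cell protease readout, 10-point series 0.002–200 uM, n=4.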

[19] = CCTE_Deisenroth_AIME_96WELL_CTox_Inactive: Cytotoxicity Assessment (CTOX) in CCTE's 96-well Estrogen Receptor Transactivation Assay without AIME metabolic competence (metabolism negative), Deisenroth Lab (AID 2284029; active = hit-call score of the fitted dose curve at least 0.9, where 1 is the maximum)
Outline: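 Metabolism-negative mode: alginate-water lids without rat S9, 2 h pre-incubation of 10-point series (0.002 - 200 uM). Conditioned medium on VM7Luc4E2 cells 24 h; loss of fluorescent live-cell protease signal marks cytotoxicity.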

CC[C@H]1OC(=O)[C@H](C)[C@@H](O[C@H]2C[C@@](C)(OC)[C@@H](O)[C@H](C)O2)[C@H](C)[C@@H](O[C@@H]2O[C@H](C)C[C@H](N(C)C)[C@H]2O)[C@](C)(O)C[C@@H](C)C(=O)[C@H](C)[C@@H](O)[C@]1(C)O
outcome [1]: inactive | outcome [2]: inactive | outcome [3]: inactive | outcome [4]: inactive | outcome [5]: inactive | outcome [6]: inactive | outcome [7]: inactive | outcome [8]: inactive | outcome [9]: inactive | outcome [10]: inactive | outcome [11]: inactive | outcome [12]: inactive | outcome [13]: inactive | outcome [14]: inactive | outcome [15]: inactive | outcome [16]: inactive

CCCCCCc1ccc(O)cc1O
outcome [17]: inactive | AC50 [1]: 12.8 µM (active) | AC50 [2]: 12.9 µM (active) | outcome [3]: inactive | outcome [4]: inactive | outcome [5]: inactive | AC50 [6]: 12.5 µM (active) | outcome [7]: inactive | AC50 [8]: 20 µM (active) | AC50 [9]: 30.1 µM (active) | AC50 [10]: 15 µM (active) | AC50 [11]: 6.93 µM (active) | AC50 [12]: 15.9 µM (active) | AC50 [13]: 8.5 µM (active) | outcome [14]: inactive | AC50 [15]: 20 µM (active) | AC50 [16]: 6.73 µM (active)

CCOC(=O)COc1ccc2c(c1)CC(NCC(O)c1cccc(Cl)c1)CC2 (stereo not given)
outcome [17]: inactive | outcome [3]: inactive | outcome [4]: inactive | outcome [5]: inactive

O=C(O)c1cc(N=Nc2ccc(S(=O)(=O)Nc3ccccn3)cc2)ccc1O
AC50 [1]: 0.00807 µM (active) | AC50 [2]: 0.00818 µM (active) | outcome [3]: inactive | outcome [4]: inactive | outcome [5]: inactive | AC50 [6]: 0.0299 µM (active) | outcome [7]: inactive | outcome [8]: inactive | outcome [9]: inactive | outcome [10]: inactive | outcome [11]: inactive | outcome [12]: inactive | outcome [13]: inactive | outcome [14]: inactive | outcome [15]: inactive | outcome [16]: inactive

CC[C@H]1CC[C@H](NCc2cc3c(cc2OC)[C@H]2C[C@H]2C(=O)N3C)[C@H](c2ccccc2)N1
AC50 [1]: 3.07 µM (active) | AC50 [2]: 3.07 µM (active) | outcome [3]: inactive | outcome [4]: inactive | outcome [5]: inactive | AC50 [6]: 3.09 µM (active) | outcome [7]: inactive | outcome [8]: inactive | AC50 [9]: 7.83 µM (active) | AC50 [10]: 30.9 µM (active) | outcome [11]: inactive | outcome [12]: inactive | outcome [13]: inactive | outcome [14]: inactive | AC50 [15]: 20 µM (active) | outcome [16]: inactive

C1N2CN3CN1CN(C2)C3
outcome [3]: inactive | outcome [4]: inactive

CC(C)CCO
outcome [3]: inactive | outcome [4]: inactive

Cn1c(=O)c2c(ncn2C)n(C)c1=O
outcome [1]: inactive | outcome [2]: inactive | outcome [3]: inactive | outcome [4]: inactive | outcome [5]: inactive | outcome [6]: inactive | AC50 [7]: 30.8 µM (active) | AC50 [8]: 31.8 µM (active) | outcome [9]: inactive | outcome [10]: inactive | outcome [11]: inactive | outcome [12]: inactive | outcome [13]: inactive | outcome [14]: inactive | outcome [15]: inactive | outcome [16]: inactive | outcome [18]: inactive | outcome [19]: inactive

CNCc1ccc(NC(=O)c2c[nH]c3c2C(=O)CCC3)cc1
outcome [3]: inactive | outcome [4]: inactive

CCCCCCCCCCCCCCCO
outcome [3]: inactive | outcome [4]: inactive

CCCCC(CC)COC(=O)CCCCCCCCC(=O)OCC(CC)CCCC (stereo not given)
outcome [1]: inactive | outcome [2]: inactive | outcome [3]: inactive | outcome [4]: inactive | outcome [6]: inactive | outcome [7]: inactive | outcome [8]: inactive | outcome [9]: inactive | outcome [10]: inactive | outcome [11]: inactive | outcome [12]: inactive | outcome [13]: inactive | outcome [14]: inactive | outcome [15]: inactive | outcome [16]: inactive
